Experimental findings from PubChem BioAssay (NCATS) are described below.

The nature of assay [1]: Cell Viability - H-4-II-E (AID 543).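 Also: cells exposed to compound for 40 hours; % is scaled to controls: 0 for no effect and ±100 for the full control effect; nearly all actives have a fitted effect of over 35% in size.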 The essentials:
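CellTiter-Glo luminescence (intracellular ATP) measured after 40 h compound exposure at 37 °C in H-4-II-E rat hepatoma cells seeded at 1500/well. Values are AC50s fitted with the standard Hill equation.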

Assay [2] can be described thus: Cell Viability - SH-SY5Y (AID 544).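 Also: cells exposed to compound for 40 hours; nearly all actives have a fitted effect of over 55% in size.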 The note with it: SH-SY5Y neuroblastoma cell viability; viability change, negative = cytotoxic: at 92.2 µM (top of the series). The essentials: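 Cytotoxicity measured via ATP-dependent luciferase luminescence (CellTiter-Glo) following 40 h, 37 °C exposure of 1500 SH-SY5Y cells per well. Concentration-response data were fitted with the standard Hill equation to give AC50.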

A short description of assay [3]: Cellular Toxicity (caspase-3) Jurkat (AID 655).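 Also: cells exposed to compound for 16 h at 37 °C before reading.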 The settings on record: Jurkat caspase-3 activation, luminescence; caspase-3 activation: at 92.2 µM (top of the series), DMSO = 0%, tamoxifen = 100%. In outline: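 Jurkat cells (5000/well) in complete medium exposed 16 h at 37 C; caspase-3/7 activity read by Caspase-Glo luminescence after 20 min at room temperature. Normalized to DMSO and 100 uM tamoxifen; AC50 from Hill fits.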

A short description of assay [4]: Cell Viability - LYMP2-001 (AID 921).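 Also: 0% = DMSO only and full inhibition = tetraoctylammonium bromide control wells; nearly all actives have a fitted effect of over 70% in size.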 The essentials:
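Human lymphoblastoid LYMP2-001 cells, 2500 per well, in complete medium, treated 24 h at 37 C. Viability from cellular ATP by CellTiter-Glo luminescence; AC50 from Hill-equation fits of qHTS concentration-response.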

A short description of assay [5]: MultiTox-Fluor Cytotoxicity Assay - LYMP1-003 - Live Cells (AID 962).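 Also: 0% = DMSO only and full loss = 92 µM tetraoctylammonium bromide; cytotoxic hits lower the live-cell protease signal.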 The essentials:
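Live-cell protease activity (GF-AFC substrate, 405/510 nm, 60 min at room temperature) after 16 h, 37 C compound exposure of human lymphoblastoid LYMP1-003 cells; concentration-response fitted to the Hill equation for AC50.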

A short description of assay [6]: Cell Viability - LYMP2-004 (AID 966).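 Also: plate controls were DMSO only for no effect and tetraoctylammonium bromide control for full effect; nearly all actives have a fitted effect of over 65% in size.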 In outline: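 AC50 values come from Hill modelling of concentration-dependent loss of intracellular ATP, measured by CellTiter-Glo luminescence. Human LYMP2-004 lymphoblastoid cells (2500/well) were exposed to compound for 24 h at 37 C.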
A short description of assay [7]: Cell Viability - LYMP2-015 (AID 971).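 Also: 0% = DMSO only and full effect = 92 µM tetraoctylammonium bromide; nearly all actives have a fitted effect of over 55% in size.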 In outline: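 Cytotoxicity readout: decrease in intracellular ATP (CellTiter-Glo luminescence) in 2500 LYMP2-015 lymphoblastoid cells/well after 24 h compound exposure at 37 C. Concentration-response data fitted with the standard Hill equation to give AC50.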
The nature of assay [8]: Cell Viability - LYMP2-019 (AID 973).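 Also: 0% = DMSO alone and full effect = 92 µM tetraoctylammonium bromide; nearly all actives have a fitted effect of over 55% in size.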 The essentials:
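AC50 values come from Hill-equation fits of luminescent intracellular ATP (CellTiter-Glo, 30 min, room temperature) following 24 h compound exposure at 37 C. Cells: LYMP2-019 lymphoblastoid line, 2500 per well, in complete culture medium.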

A short description of assay [9]: Cell Viability - LYMP2-021 (AID 974). Also: % is scaled to controls: 0 for no effect and ±100 for the full control effect; nearly all actives have a fitted effect of over 55% in size. In outline:
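AC50 values come from Hill-equation fits to CellTiter-Glo luminescence (ATP content), read after 24 hour compound exposure at 37 C of 2500 LYMP2-021 lymphoblastoid cells/well; tetraoctylammonium bromide as positive control.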

Assay [10] can be described thus: Cell Viability - LYMP2-025 (AID 976).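 Also: plate controls were DMSO only for no effect and tetraoctylammonium bromide control for full effect.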 The essentials:
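Cytotoxicity read as loss of intracellular ATP (luciferase luminescence) after 24 h compound treatment at 37 C. Uses LYMP2-025 lymphoblastoid cells in 1536-well format; Hill-equation modelling gives AC50; tetraoctylammonium bromide as positive control.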

Assay [11] in a line: Cell Viability - LYMP2-006 (AID 978). Also: % is scaled to controls: 0 for no effect and ±100 for the full control effect; nearly all actives have a fitted effect of over 60% in size. In outline:
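Human lymphoblastoid cells (LYMP2-006), 2500/well in complete medium, were treated with compound for 24 hr at 37 C. Cellular ATP was read by CellTiter-Glo luminescence after 30 min, and AC50 values came from Hill-equation fits of concentration-response data.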

The nature of assay [12]: Cell Viability - LYMP2-007 (AID 979).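 Also: cells exposed to compound for 24 h before reading; 0% = DMSO only and the negative end = 92 µM tetraoctylammonium bromide; nearly all actives have a fitted effect of over 60% in size.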 In outline:
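AC50 values come from Hill-equation fits of luminescent intracellular ATP (CellTiter-Glo, 30 min, room temperature) following 24 h compound exposure at 37 C. Cells: LYMP2-007 lymphoblastoid line, 2500 per well, in complete culture medium.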

Assay [13] in a line: Cell Viability - LYMP2-014 (AID 983).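 Also: plate controls were DMSO only for no effect and 92 µM tetraoctylammonium bromide for full effect; nearly all actives have a fitted effect of over 50% in size.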 The essentials:
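Intracellular ATP loss, read by luciferase luminescence, measures acute cytotoxicity after 24 h compound exposure of lymphoblastoid LYMP2-014 cells (2500/well, 37 C). Concentration-response data fitted to the Hill equation for AC50.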

Assay [14] in a line: Cell Viability - LYMP2-018 (AID 985).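 Also: plate controls were DMSO only for no effect and tetraoctylammonium bromide at 92 µM for full effect; nearly all actives have a fitted effect of over 50% in size.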 The essentials: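 Viability read as CellTiter-Glo luminescence (cellular ATP) after 24 hr compound exposure at 37 C of 2500 LYMP2-018 lymphoblastoid cells/well, pre-plated 5 hr. Hill-equation modelling gave AC50.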
Assay [15] in a line: Cell Viability - LYMP2-020 (AID 986). In outline: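 Cytotoxicity in qHTS format: luminescent ATP readout from CellTiter-Glo after 24 h compound exposure at 37 C in complete medium. LYMP2-020 lymphoblastoid cells were seeded at 2500/well; concentration-response data fitted to the Hill equation for AC50.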
Assay [16] can be described thus: Cell Viability - LYMP2-022 (AID 987). In outline: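 Cytotoxicity read as decreased cellular ATP (CellTiter-Glo luminescence, 30 min room temperature) after 24 hours compound exposure of 2500 lymphoblastoid LYMP2-022 cells/well at 37 C. Concentration-response data fitted with standard Hill equation for AC50.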
A short description of assay [17]: Cell Viability - LYMP2-026 (AID 989). Also: % is scaled to controls: 0 for no effect and ±100 for the full control effect; nearly all actives have a fitted effect of over 50% in size. The essentials:
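Cytotoxicity read as ATP-dependent luminescence (CellTiter-Glo, 30 min room temperature) after 24 h compound treatment at 37 C. LYMP2-026 lymphoblastoid line seeded at 2500 cells/well; AC50 derived by standard Hill equation.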

Assay [18] in a line: Cell Viability - LYMP1-002 - Assay at 40 hr (AID 994).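 Also: 0% = DMSO only and full inhibition = 92 µM tetraoctylammonium bromide; nearly all actives have a fitted effect of over 60% in size.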 The essentials: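 Cytotoxicity was read as loss of cellular ATP (CellTiter-Glo luminescence) after 40 hr compound exposure at 37 C of 2500 LYMP1-002 lymphoblastoid cells per well. Concentration-response data were fitted with the standard Hill equation to give AC50.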
The nature of assay [19]: qHTS assay for small molecule agonists of retinoid X receptor alpha signaling (AID 588544). The note with it: HEK293T RXRa-UAS-bla, beta-lactamase reporter, 18 h; 530 nm emission. A general note: qHTS replaces the single test concentration by a dilution series.
Assay [20] is described as follows: qHTS assay for small molecule antagonists of the retinoid-related orphan receptor gamma (ROR-gamma) signaling pathway - cell viability counter screen (AID 720652; active = well fitted curve in the direction sought with a large enough effect in the repeat runs; an effect the other way counts as inactive or inconclusive;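 also: CHO reporter cells with doxycycline-induced ROR-gamma expression; compound exposure lasted 16 hr before ATP read; % is scaled to controls: 0 for no effect and ±100 for the full control effect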). In outline:
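Cytotoxicity counter screen: intracellular ATP (CellTiter-Glo luminescence) measured in the doxycycline-induced CHO RORE-luciferase reporter line after 16 hr compound exposure at 37 C, 5% CO2.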

Where “and” joins values, the source holds several entries; their conditions need not be identical. Equal values may be shown once. Inconclusive results are not listed. Calls of active or inactive are those of the source. Unless noted, calls follow the shape of the dose curve; as a rule, active = well fitted curve in the direction sought with a large enough effect; inconclusive = small, poorly fitted or top-dose-only effect, or another doubt; inactive = no such curve, though single readings can be large; an effect the other way counts as inactive or inconclusive.

For `Clc1cccc(Cl)c1`, the Potency entry in assay [1], in assay [2], in [4], in assay [6], in assay [7] and in assay [8] was “inactive” each time. Besides, the Potency result in assay [9], in assay [10], in assay [11], in assay [12], in assay [13] and in [14] was “inactive” in each case. In addition, the Potency entry in assay [15], in [16], in assay [17] and in assay [18] was “inactive” in each case. The caspase-3 activation in assay [3] is -0.0419% (inactive). Also, the molecule was classed as inactive in assay [5]. In addition, the max response in [19] was 5.35%.

In the case of `CCCCCOC(=O)c1ccccc1C(=O)OCCCCC`, the Potency result in [1], in [2], in assay [4], in assay [6], in assay [7] and in assay [8] was “inactive” each time. For the same molecule, the Potency result in assay [9], in assay [10], in assay [11], in assay [12], in [13] and in [14] was “inactive” in each case. Further, the Potency entry in assay [15], in [16], in [17], in [18] and in assay [20] was “inactive” in each case. In addition, in assay [3], the caspase-3 activation was 0.132% (inactive). Also, the molecule was called inactive in assay [5]. In assay [19], the max response is -10.9% and 3.25%.

As to `C/C=C/C=O`, the Potency result in assay [1], in [2], in assay [4], in [6], in assay [7] and in assay [8] was “inactive” in each case. Besides, the Potency entry in [9], in [10], in assay [11], in assay [12], in assay [13] and in assay [14] was “inactive” each time. Further, the Potency result in [15], in [16], in assay [17], in [18] and in assay [20] was “inactive” throughout. Moreover, the caspase-3 activation in [3] was 0.559% (inactive). Moreover, the result in assay [5] was inactive. Further, in assay [19], the max response was -18.6%.

With `O=C(Cc1ccccc1)OCc1ccccc1`, the Potency entry in assay [1], in [2], in assay [4], in [6], in assay [7] and in assay [8] was “inactive” in each case. Besides, the Potency result in assay [9], in assay [10], in assay [11], in assay [12], in [13] and in assay [14] was “inactive” each time. Besides, the Potency result in [15], in [16], in [17], in assay [18] and in assay [20] was “inactive” in each case. Moreover, the caspase-3 activation in assay [3] was 3.55% (inactive). The molecule was called inactive in assay [5]. Besides, the max response in assay [19] was found to be 10.7%.

In the case of `CC(C)(Cl)Cl`, the Potency result in assay [1], in [2], in [6], in assay [7], in assay [8] and in assay [9] was “inactive” in each case. Also, the Potency entry in assay [10], in [11], in assay [12], in assay [13], in assay [14] and in assay [15] was “inactive” throughout. For the same molecule, the Potency entry in assay [16], in assay [17], in assay [18] and in [20] was “inactive” throughout. The caspase-3 activation in [3] was -0.572% (inactive). The molecule was classed as inactive in [5]. Further, the max response in assay [19] was -10.7%.

As to `CNC(=O)O/N=C/C(C)(C)S(C)=O` (configuration not stated), the Potency result in [1], in assay [4], in assay [6], in assay [7], in [8] and in assay [9] was “inactive” in each case. Moreover, the Potency result in [10], in assay [11], in assay [12], in assay [13], in assay [14] and in [15] was “inactive” each time. Besides, the Potency entry in assay [16], in assay [17], in assay [18] and in assay [20] was “inactive” throughout. Moreover, the caspase-3 activation in assay [3] was 0.627% (inactive). In assay [5], the result was inactive. The max response in assay [19] is -20.3% and 7.58%.

With `CN(C)C(=O)Cl`, the Potency entry in assay [1], in assay [2], in [4], in assay [6], in [7] and in assay [8] was “inactive” throughout. Besides, the Potency entry in assay [9], in assay [10], in [11], in assay [12], in assay [13] and in assay [14] was “inactive” throughout. Besides, the Potency result in assay [15], in assay [16], in assay [17], in assay [18] and in [20] was “inactive” in each case. Moreover, in [3], the caspase-3 activation is -1.4% (inactive). Further, the molecule was classed as inactive in assay [5]. The max response in assay [19] is -5.01%.
